Bioassay records (PubChem BioAssay)
Only some compounds are listed: those with a hit (about 12% of all), similar ones and a draw of the others.
HP1b binding inh: blocks HP1-beta chromodomain binding to methylated histone tails; AID 540317; Potency, µM (series often up to 114 µM), actives largely listed as inhibitors; AlphaScreen HP1-beta / biotin-H3K9me3 peptide binding; 0.56% of 390,000 active; P83916; note: nearly all actives have a fitted effect of over 70% in size
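Compound inhibition of the preformed complex between 50 nM HP1-beta and 50 nM biotinylated H3K9me3 peptide was read by AlphaScreen. Buffer was PBS pH 7.4 with 0.01% Tween-20. Incubations ran 30 min at room temperature, with 10 ug/mL donor/acceptor beads.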
PI5P4K alpha inh: PI5P4K alpha (human) kinase inhibition | AID 652105 | max response, % | PI5P4Kalpha enzyme, ADP-Glo luminescence, 60 min; active compounds read low | 1.2% of 330,000 active; active = max response of -50% or lower; inconclusive = between -30% and -50%; inactive = -30% or higher; note: value at the top dose of about 77 µM
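ADP-Glo luminescence end-point after a 60 min room-temperature kinase reaction. PI5P4Kalpha and substrate in HEPES pH 7.4 buffer with EGTA, 0.1% CHAPS and 5% DMSO; ATP at 5 microM final.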
PLK1 PBD block: inhibitors of human PLK1 polo-box domain binding; Plk1 PBD binding of FITC phosphopeptide, fluorescence polarization; Potency, µM, most hits filed as inhibitors; 2.8% of 360,000 active; AID 720504; note: series mostly up to about 57 µM; nearly all actives have a fitted effect of over 65% in size
Target sequence (P53350 whole entry, looked up, the tested form may be a part): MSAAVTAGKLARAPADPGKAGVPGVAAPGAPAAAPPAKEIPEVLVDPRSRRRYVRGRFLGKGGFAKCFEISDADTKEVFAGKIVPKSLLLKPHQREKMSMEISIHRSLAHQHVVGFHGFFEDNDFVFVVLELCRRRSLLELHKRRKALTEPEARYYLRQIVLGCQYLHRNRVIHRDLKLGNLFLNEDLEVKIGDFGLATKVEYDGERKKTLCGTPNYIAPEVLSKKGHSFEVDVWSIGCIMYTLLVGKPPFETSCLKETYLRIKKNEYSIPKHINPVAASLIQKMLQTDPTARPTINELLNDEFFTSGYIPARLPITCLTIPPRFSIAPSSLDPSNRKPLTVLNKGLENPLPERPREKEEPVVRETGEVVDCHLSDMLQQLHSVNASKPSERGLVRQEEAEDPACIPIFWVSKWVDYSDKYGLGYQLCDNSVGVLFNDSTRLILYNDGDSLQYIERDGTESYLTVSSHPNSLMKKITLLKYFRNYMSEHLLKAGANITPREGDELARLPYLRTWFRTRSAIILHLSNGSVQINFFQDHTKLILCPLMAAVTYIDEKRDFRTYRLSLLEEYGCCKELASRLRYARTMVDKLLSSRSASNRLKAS
G9a block: G9a (human) methyltransferase inhibition; G9a H3K9 monomethylation, AlphaScreen, 2 h; Potency, µM (series often up to 102 µM), actives largely listed as inhibitors; Q96KQ7; 8.8% of 350,000 active; note: nearly all actives have a fitted effect of over 75% in size
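Methyltransferase reactions run at room temperature for 2 h (20 nM enzyme, 500 nM biotin-H3K9 peptide, 20 uM SAM) after a 15 min compound preincubation; product detected by AlphaScreen beads and anti-H3K9me1 antibody.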
BAZ2B inh: BAZ2B (human) inhibition | Q9UIF8 | AlphaScreen BAZ2B-H3K14Ac peptide displacement | Potency, µM (series often up to 114 µM), actives largely listed as inhibitors | 4.4% of 360,000 active | AID 504333; note: nearly all actives have a fitted effect of over 60% in size
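Multi-concentration screen (max 110 uM) measuring displacement of acetylated histone H3 peptide from BAZ2B by AlphaScreen, using 50 nM protein, 50 nM peptide and 10 ug/mL streptavidin donor plus Ni-chelate acceptor beads.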
JMJD2A Tudor: JMJD2A Tudor domain (human) inhibition | O75164 | 4.4% of 390,000 active | AID 504339 | Potency, µM (titrated, usually from 114 µM), most hits filed as inhibitors | AlphaScreen JMJD2A-Tudor / H3K4me3 peptide binding; note: nearly all actives have a fitted effect of over 50% in size
Each line names hits and unclear results; the compound was inactive in the other large screens; ! = a repeat was not active. Unless noted, calls come from the whole dose curve; as a rule, active = well fitted curve in the direction sought with a large enough effect; inconclusive = small, poorly fitted or top-dose-only effect, or another doubt; inactive = no such curve, though single readings can be large; an effect the other way counts as inactive or inconclusive.

O=C(O)CCC(=O)Nc1sc2c(c1C(=O)Nc1ccccc1)CCCCC2	PI5P4K alpha inh inconclusive, PLK1 PBD block inconclusive, G9a block 28.2µM
O=C1NC(=S)S/C1=C\c1ccc(SCc2ccccc2)o1	HP1b binding inh inconclusive, PI5P4K alpha inh -77, PLK1 PBD block 27µM, G9a block inconclusive, BAZ2B inh 50µM, JMJD2A Tudor 25µM
CCOc1ccc(N2C(=O)CC(SCCN)C2=O)cc1 (configuration not stated)	G9a block 18µM
CN(C)C(=O)c1ccc(NC(=O)Cn2nnnc2-c2ccccc2F)cc1	none (no result: PI5P4K alpha inh, PLK1 PBD block)
CC1CCN(S(=O)(=O)c2ccc3c(c2)N(CC(=O)NCCN(C)C)C(=O)CO3)CC1	none (no result: PI5P4K alpha inh, PLK1 PBD block)
Cc1ccc(S(=O)(=O)N2CCCCC2)cc1NC(=O)COC(=O)c1cccn1C	JMJD2A Tudor inconclusive (no result: G9a block, BAZ2B inh)
CCN(CC)C(=O)C1=C(C)N(Cc2ccc(OC)cc2)C(=O)C(CC(=O)NCC2CCCCC2)C1 (configuration not stated)	none (no result: HP1b binding inh, G9a block, BAZ2B inh, JMJD2A Tudor)
CCc1cnc2c(c1SC(C(C)=O)C(=O)N(C)C)c(=O)n(C)c(=O)n2C (configuration not stated)	HP1b binding inh inconclusive, G9a block 4.47µM, JMJD2A Tudor 28.2µM (no result: PI5P4K alpha inh, PLK1 PBD block)
CCN1CC2([N+](=O)[O-])C=CC(=O)C([N+](=O)[O-])(C1)C2CC(=O)c1ccccc1 (configuration not stated)	PI5P4K alpha inh -53, PLK1 PBD block inconclusive, G9a block inconclusive, BAZ2B inh inconclusive, JMJD2A Tudor inconclusive
O=C(Nc1ccccc1C(=O)N1CCN(Cc2ccccc2)CC1)c1ccccn1	G9a block 14µM, JMJD2A Tudor inconclusive
CC1CC2CCCC(O)=C2C(=O)O1 (configuration not stated)	none (no result: G9a block, BAZ2B inh)
COc1cc2c(cc1OC)C1=C(C#N)CN(CC(=O)O)CN1CC2	G9a block 35.5µM, BAZ2B inh 79.4µM, JMJD2A Tudor 22.4µM
O=C(O)CN1C(=O)/C(=C\c2ccccc2OCc2ccc(Cl)cc2Cl)SC1=S	PLK1 PBD block 27µM, G9a block 32µM, BAZ2B inh inconclusive, JMJD2A Tudor 56µM
Cc1c(F)cccc1NS(=O)(=O)c1cccs1	none (no result: PI5P4K alpha inh, PLK1 PBD block)
O=Cc1c(-c2ccccc2)nc2ccccn12	none
Cc1cc(C)c(NS(=O)(=O)c2ccccc2)c(C)c1	none (no result: G9a block, BAZ2B inh)
COc1ccc(-c2n[nH]c(=S)n2-c2ccc3c(c2)OCCO3)cc1	HP1b binding inh inconclusive, G9a block 1.78µM, JMJD2A Tudor 3.16µM
Cc1cc(C)c2sc(N(CCCN(C)C)C(=O)c3ccc(Br)s3)nc2c1	G9a block inconclusive, BAZ2B inh 50.1µM, JMJD2A Tudor inconclusive
Cc1cc(C)c2sc(C)[n+](CCCS(=O)(=O)[O-])c2c1	none
COc1ccc(C2N(c3ccc(C)cc3)CCN2c2ccc(C)cc2)cc1O	G9a block 18µM, BAZ2B inh 32µM, JMJD2A Tudor 28µM
CC1(C)CC(=O)C2=C(C1)NC1=C(C(=O)c3ccccc31)C2c1ccccc1 (configuration not stated)	HP1b binding inh 50µM, G9a block 20µM, BAZ2B inh 32µM, JMJD2A Tudor 40µM
Cn1ccc2cc(-c3ccc4ncnc(NCc5cccc(F)c5)c4c3)ccc21	none (no result: HP1b binding inh, PI5P4K alpha inh, PLK1 PBD block, JMJD2A Tudor)
COC(=O)c1ccc(NC(=S)NNC(=O)CC(C)C)cc1	PLK1 PBD block 27µM, G9a block 10µM
O=C(CCc1ccc(O)cc1)c1c(O)cc(O)cc1O	PI5P4K alpha inh -69
CCCCn1c(SCC(=O)c2ccccc2)nc2c(sc3ccccc32)c1=O	none (no result: PI5P4K alpha inh, PLK1 PBD block)
Oc1ccc(/C=C/c2nc(-c3ccccc3O)n(-c3ccccc3)n2)c(O)c1	G9a block inconclusive, BAZ2B inh 32µM, JMJD2A Tudor inconclusive (no result: PI5P4K alpha inh, PLK1 PBD block)
COc1cc(CNC(=O)c2ccccc2NC(=O)C2=C(C)OCCS2)cc(OC)c1OC	none
CC(C)c1ccc(O)c(NC(=O)c2ncn[nH]2)c1	BAZ2B inh inconclusive (no result: G9a block)
CC(=O)Nc1cccc(-c2cc(N3CCN(CCO)CC3)n3nccc3n2)c1	none (no result: HP1b binding inh, G9a block, BAZ2B inh, JMJD2A Tudor)
COc1ccc(CNC(=O)c2cc3c(=O)n(Cc4cccnc4)ccc3nc2C)cc1	none (no result: PI5P4K alpha inh, PLK1 PBD block)
NS(=O)(=O)c1ccc(CCNC(=O)CSc2nc3ccsc3c(=O)n2CC2CCC(C(=O)O)CC2)cc1 (configuration not stated)	none
O=C(O)/C=C/C(=O)Nc1ccc2nccnc2c1	G9a block 50µM
CC(=O)Oc1ccc2oc(-c3ccccc3)c(C(N)=O)c2c1	PLK1 PBD block 26.7µM
O=C(Cc1ccc(Cl)cc1)Nc1ccc(N2CCN(C(=O)c3ccco3)CC2)cc1	G9a block 7.9µM
CS(=O)(=O)NCCCNc1ccc(Cl)cc1[N+](=O)[O-]	G9a block inconclusive, BAZ2B inh inconclusive
O=C1COc2ccc(C(=O)COC(=O)COc3ccccc3[N+](=O)[O-])cc2N1	G9a block inconclusive
CC(=O)Oc1ccc(C(=O)Cc2ccccn2)c(O)c1	G9a block inconclusive, BAZ2B inh inconclusive
Cc1ccc(S(=O)(=O)NN=C2CCN(Cc3ccccc3)CC2)cc1	none
O=C(NNC(=S)NC1CCCCC1)c1cccc(S(=O)(=O)Nc2ccccc2Cl)c1	HP1b binding inh inconclusive, PLK1 PBD block 30µM, G9a block inconclusive, JMJD2A Tudor inconclusive
OC(COC(c1ccccc1)c1ccccc1)CN1CCN(c2cccc(Cl)c2)CC1 (configuration not stated)	none
CCn1c(C(c2ccccc2)c2ccccc2)n[nH]c1=S	G9a block 7.9µM, JMJD2A Tudor 32µM
O=C(c1ccccc1)c1coc(-c2ccccc2)c1	none (no result: G9a block, BAZ2B inh)
O=[N+]([O-])c1ccc(N/N=C/c2cccc(O)c2O)c(S(=O)(=O)N2CCOCC2)c1	PI5P4K alpha inh inconclusive, G9a block 35µM, BAZ2B inh inconclusive
CCc1ccc2c(c1)C1(NN=C(c3ccc(C)cc3)S1)C(=O)N2 (configuration not stated)	HP1b binding inh 18µM, PLK1 PBD block inconclusive, G9a block 28µM, BAZ2B inh 7.9µM, JMJD2A Tudor 50µM
O=C1/C(=C/c2cccc([N+](=O)[O-])c2)Oc2cc(O)ccc21	PI5P4K alpha inh inconclusive
CCCCn1c(N)c(N(CCOC)C(=O)c2cc3c(s2)CCC3)c(=O)[nH]c1=O	G9a block 17.8µM
Cc1cnc(C(=O)Nc2nnc(C)s2)cn1	G9a block 2µM, BAZ2B inh inconclusive, JMJD2A Tudor 1.1µM
O=C(CSC1=NS(=O)(=O)c2ccccc21)Nc1ccccc1	PLK1 PBD block 10.6µM, G9a block 7.94µM, BAZ2B inh inconclusive
Cc1c(Cl)cccc1NC(=S)N=Nc1c(O)n(CN2CCOCC2)c2ccccc12	G9a block inconclusive, BAZ2B inh inconclusive, JMJD2A Tudor inconclusive
COc1ccc(CCN(C)CCCN2CC(c3ccccc3)CC2=O)cc1OC (configuration not stated)	PLK1 PBD block inconclusive, G9a block 50µM, BAZ2B inh inconclusive, JMJD2A Tudor 25µM
COc1ccc(/C(N)=N/OC(=O)CCCN2C(=O)c3ccccc3C2=O)cc1OC	PLK1 PBD block 23.8µM, JMJD2A Tudor inconclusive
CCOc1ccc2nc(SCc3ccc(C(=O)OC)o3)[nH]c2c1	none
O=C(OC1CCCCC1)c1ccc2c(c1)C1C=CCC1C(C(=O)O)N2 (configuration not stated)	G9a block inconclusive, BAZ2B inh 7.1µM (no result: HP1b binding inh, PI5P4K alpha inh, PLK1 PBD block, JMJD2A Tudor)
CNC(=S)N1N=C(c2ccc(Br)cc2)CC1c1ccc(N(C)C)cc1 (configuration not stated)	HP1b binding inh inconclusive, G9a block 7.94µM, BAZ2B inh 10µM, JMJD2A Tudor 11.2µM
CCc1ccc2nc(N(CCCN(C)C)C(=O)c3ccc(S(=O)(=O)N4CCCc5ccccc54)cc3)sc2c1	HP1b binding inh inconclusive, G9a block 39.8µM, BAZ2B inh inconclusive, JMJD2A Tudor 44.7µM
COc1ccc(-c2c(C#N)c(SCC(=O)Nc3ccccc3C)nc(C)c2C(=O)Nc2ccccc2)cc1OC	none (no result: PI5P4K alpha inh, PLK1 PBD block)
COc1ccccc1C=NC(CO)C(O)c1ccc([N+](=O)[O-])cc1 (configuration not stated)	none (no result: G9a block)
